# PubChem BioAssay (Tox21)
# Where “and” joins values, the source holds several entries; their conditions need not be identical. Equal values may be shown once. Inconclusive results are not listed. Where a call stands in place of a potency, no number is given. Some compounds were tested as several samples or in several runs, with calls that do not always agree. Calls of active or inactive are those of the source. Unless noted, the call rests on the fitted dose curve; in most records, active means well fitted curve in the direction sought with a large enough effect in the repeat runs; inconclusive means weak or mixed curves; inactive means no such curve, though single readings can be large; an effect the other way counts as inactive or inconclusive.
# Columns and labels:
# [1] = biological target: Aryl hydrocarbon receptor (Homo sapiens) (UniProt P35869); experiment: qHTS assay to identify small molecule that activate the aryl hydrocarbon receptor (AhR) signaling pathway (AID 743085); further: nearly all actives have a fitted effect of over 15% in size; further: potency means the concentration at half of the fitted maximal effect;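 on activation: HG2L7.5c1 human HepG2 liver cells with stably integrated DRE-driven firefly reporter; series mostly up to about 70 µM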
# Sequence of Aryl hydrocarbon receptor (Homo sapiens) (P35869 whole entry, looked up): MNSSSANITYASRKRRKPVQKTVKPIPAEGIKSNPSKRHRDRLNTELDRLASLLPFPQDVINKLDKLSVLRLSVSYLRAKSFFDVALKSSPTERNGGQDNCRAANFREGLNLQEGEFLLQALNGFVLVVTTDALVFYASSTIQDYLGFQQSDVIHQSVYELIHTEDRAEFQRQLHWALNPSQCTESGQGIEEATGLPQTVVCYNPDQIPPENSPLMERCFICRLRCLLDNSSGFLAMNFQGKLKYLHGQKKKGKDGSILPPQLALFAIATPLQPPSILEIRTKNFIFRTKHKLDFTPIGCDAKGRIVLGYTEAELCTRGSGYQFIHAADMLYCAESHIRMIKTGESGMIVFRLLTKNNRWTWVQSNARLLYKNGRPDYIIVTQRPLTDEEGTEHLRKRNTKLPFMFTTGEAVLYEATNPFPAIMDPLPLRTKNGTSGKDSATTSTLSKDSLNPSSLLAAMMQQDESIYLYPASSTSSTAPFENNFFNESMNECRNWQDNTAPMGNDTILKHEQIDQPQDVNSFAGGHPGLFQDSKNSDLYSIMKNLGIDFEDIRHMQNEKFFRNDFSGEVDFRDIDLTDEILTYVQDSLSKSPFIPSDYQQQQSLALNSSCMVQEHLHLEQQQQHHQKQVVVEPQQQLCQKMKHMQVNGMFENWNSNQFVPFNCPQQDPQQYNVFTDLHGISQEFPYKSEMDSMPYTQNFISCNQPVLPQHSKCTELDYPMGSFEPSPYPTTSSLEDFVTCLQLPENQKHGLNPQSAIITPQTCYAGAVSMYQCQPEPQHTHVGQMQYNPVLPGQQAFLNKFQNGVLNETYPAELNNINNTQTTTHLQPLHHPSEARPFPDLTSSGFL
# Outline: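 AhR agonist activity is inferred from enhanced light output of a DRE-controlled firefly luciferase reporter in HepG2 cells, measured with ONE-Glo following 24 h treatment at 37C.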
# [2] = qHTS assay to identify small molecule that activate the aryl hydrocarbon receptor (AhR) signaling pathway - cell viability counter screen (AID 743086);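 further: HepG2 liver cells carrying the AhR DRE luciferase reporter; series mostly up to about 70 µM; nearly all actives have a fitted effect of over 45% in size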
# Outline: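 Cytotoxicity counter screen: CellTiter-Fluor signal (30 min, 37 C) in 4000 HepG2 cells/well carrying the DRE-luciferase reporter, following 24 h compound exposure at 37 C.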
# [3] = biological target: Peroxisome proliferator-activated receptor gamma (Homo sapiens) (UniProt P37231); experiment: qHTS assay to identify small molecule agonists of the peroxisome proliferator-activated receptor gamma (PPARg) signaling pathway (AID 743094; active means well fitted activation curve with a large enough effect in the signal ratio in the repeat runs, not every such curve was filed as active; the % refers to the signal ratio)
# Sequence of Peroxisome proliferator-activated receptor gamma (Homo sapiens) (P37231 whole entry, looked up): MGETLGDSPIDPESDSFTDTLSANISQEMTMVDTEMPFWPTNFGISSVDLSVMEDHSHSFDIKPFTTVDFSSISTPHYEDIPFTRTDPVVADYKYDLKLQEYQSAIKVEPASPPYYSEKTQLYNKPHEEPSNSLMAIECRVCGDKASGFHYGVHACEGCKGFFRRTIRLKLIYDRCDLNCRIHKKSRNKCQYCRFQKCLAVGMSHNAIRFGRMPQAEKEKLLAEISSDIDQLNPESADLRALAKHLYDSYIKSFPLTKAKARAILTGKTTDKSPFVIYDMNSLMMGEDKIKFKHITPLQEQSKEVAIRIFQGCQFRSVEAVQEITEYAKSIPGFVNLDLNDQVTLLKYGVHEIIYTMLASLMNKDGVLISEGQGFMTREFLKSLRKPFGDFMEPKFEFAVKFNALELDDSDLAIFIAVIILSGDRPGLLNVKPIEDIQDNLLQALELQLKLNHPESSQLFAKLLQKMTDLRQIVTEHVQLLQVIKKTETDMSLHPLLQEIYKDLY
# Outline: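 Quantitative HTS agonist mode: stable HEK293H line with UAS-beta-lactamase reporter under PPARg control, 17 h compound exposure at 37C, fluorescence after 1 h FRET substrate loading at room temperature.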
# [4] = biological target: Peroxisome proliferator-activated receptor gamma (Homo sapiens) (UniProt P37231); experiment: qHTS assay to identify small molecule antagonists of the peroxisome proliferator-activated receptor gamma (PPARg) signaling pathway (AID 743191; calls by dose curve; further: series mostly up to about 63 µM; nearly all actives have a fitted effect of over 30% in size)
# Outline: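 Beta-lactamase reporter under UAS control in HEK293H PPARg-bla cells; compound treatment 17 h at 37C. Read-out: fluorescence intensity after 1 h room-temperature incubation with LiveBLAzer B/G FRET substrate.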
# [5] = qHTS assay to identify small molecule antagonists of the peroxisome proliferator-activated receptor gamma (PPARg) signaling pathway - cell viability counter screen (AID 743194); further: nearly all actives have a fitted effect of over 55% in size
# Outline: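 Viability was measured as CellTiter-Glo luminescence in GeneBLAzer PPARg UAS-bla HEK293H cells. These cells had been exposed 17 h at 37 C to compounds together with rosiglitazone at 50 nM final, with the beta-lactamase readout taken in the same wells.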
# [6] = qHTS assay for small molecule agonists of the antioxidant response element (ARE) signaling pathway (AID 743202; active means well fitted activation curve with a large enough effect in the signal ratio in the repeat runs, not every such curve was filed as active; the % refers to the signal ratio)
# Outline: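 An ARE-responsive beta-lactamase gene stably integrated in HepG2 cells serves as reporter. After 5 h plating and 16 h compound incubation at 37 C, fluorescence of the B/G FRET substrate was measured.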
# [7] = qHTS assay for small molecule agonists of the antioxidant response element (ARE) signaling pathway - cell viability counter screen (AID 743203; calls by dose curve; further: nearly all actives have a fitted effect of over 55% in size)
# Outline: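 Seeded at 2,000 cells/well, ARE-bla HepG2 cells were incubated 5 hrs before compound addition. After 16 hrs of treatment at 37C with 5% CO2, CellTiter-Glo reagent was added and luminescence read 30 min later.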
# [8] = qHTS assay for small molecule activators of the heat shock response signaling pathway - cell viability counter screen (AID 743209); further: nearly all actives have a fitted effect of over 50% in size
# Outline: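 First, HSE-bla HeLa cells were seeded at 1500 cells/well and kept overnight at 37 C. Next, compounds were pinned in and incubated 5 h. After the FRET substrate step, CellTiter-Glo was added and luminescence read 30 min later.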
# [9] = qHTS assay to identify small molecule agonists of the peroxisome proliferator-activated receptor delta (PPARd) signaling pathway - cell viability counter screen (AID 743211); further: nearly all actives have a fitted effect of over 55% in size
# Outline: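 qHTS cell viability: PPARd-bla HEK293H; 17 h cpd, 37C; CellTiter-Glo, luminescence at 30 min RT.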
# [10] = biological target: Peroxisome proliferator-activated receptor delta (Homo sapiens) (UniProt Q03181); experiment: qHTS assay to identify small molecule agonists of the peroxisome proliferator-activated receptor delta (PPARd) signaling pathway (AID 743212; calls by dose curve)
# Sequence of Peroxisome proliferator-activated receptor delta (Homo sapiens) (Q03181 whole entry, looked up): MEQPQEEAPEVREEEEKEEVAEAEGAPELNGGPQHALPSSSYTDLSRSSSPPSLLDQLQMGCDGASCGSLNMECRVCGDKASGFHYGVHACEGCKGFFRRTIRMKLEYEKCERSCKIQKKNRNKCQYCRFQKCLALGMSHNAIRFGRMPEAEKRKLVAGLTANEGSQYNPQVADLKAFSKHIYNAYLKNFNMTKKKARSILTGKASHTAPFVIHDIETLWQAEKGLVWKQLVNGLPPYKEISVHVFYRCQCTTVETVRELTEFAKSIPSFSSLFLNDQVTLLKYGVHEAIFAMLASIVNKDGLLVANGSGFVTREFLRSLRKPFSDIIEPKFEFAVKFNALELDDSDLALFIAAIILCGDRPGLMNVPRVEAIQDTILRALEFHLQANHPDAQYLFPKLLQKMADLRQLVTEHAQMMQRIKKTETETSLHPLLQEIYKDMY
# Outline: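 HEK293H UAS-bla reporter cells, human PPARd system; compounds delivered in DMSO after 5 h plating, then at 37 C. Beta-lactamase FRET read, 2 h RT substrate step.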
# [11] = qHTS assay to identify small molecule antagonists of the peroxisome proliferator-activated receptor delta (PPARd) signaling pathway - cell viability counter screen (AID 743213); further: nearly all actives have a fitted effect of over 50% in size
# Outline: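 Agonist-stimulated (L165041, 300 nM final) HEK293H PPARd UAS-bla cells are exposed to compounds for 17 h at 37 C, and ATP-based luminescence (CellTiter-Glo) from the same wells reports cytotoxicity.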
# [12] = biological target: Peroxisome proliferator-activated receptor delta (Homo sapiens) (UniProt Q03181); experiment: qHTS assay to identify small molecule antagonists of the peroxisome proliferator-activated receptor delta (PPARd) signaling pathway (AID 743215; active means well fitted inhibition curve with a large enough effect in the signal ratio in the repeat runs, not every such curve was filed as active; the % refers to the signal ratio; further: series mostly up to about 62 µM)
# Outline: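 Inhibition of L165041-driven (300 nM final) PPARd signaling is scored in HEK293H UAS-bla cells. Exposure lasts 17 h at 37 C; beta-lactamase activity is then read by FRET substrate fluorescence after 2 h at room temperature.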
# [13] = qHTS assay to identify small molecule agonists of the farnesoid-X-receptor (FXR) signaling pathway - cell viability counter screen (AID 743218); further: nearly all actives have a fitted effect of over 45% in size
# Outline: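 Cytotoxicity counter-screen run in parallel, same wells: FXR-UAS-bla HEK 293T cells dosed 16 h at 37 C, viability read by CellTiter-Glo luminescence after 30 min at room temperature.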
# [14] = qHTS assay to identify small molecule antagonists of the farnesoid-X-receptor (FXR) signaling pathway - cell viability counter screen (AID 743221; active means well fitted cell-killing curve with a large enough effect in the repeat runs, not every such curve was filed as active; further: nearly all actives have a fitted effect of over 50% in size)
# Outline: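 After a 5 h settling period, FXR-bla HEK 293T cells receive compound and chenodeoxycholic acid (50 uM final) and incubate 16 h at 37 C; CellTiter-Glo luminescence, read after 30 min at room temperature, reports cell viability.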
# [15] = biological target: Vitamin D3 receptor (Homo sapiens) (UniProt P11473); experiment: qHTS assay to identify small molecule agonists of the vitamin D receptor (VDR) signaling pathway (AID 743222; calls by dose curve)
# Sequence of Vitamin D3 receptor (Homo sapiens) (P11473 whole entry, looked up): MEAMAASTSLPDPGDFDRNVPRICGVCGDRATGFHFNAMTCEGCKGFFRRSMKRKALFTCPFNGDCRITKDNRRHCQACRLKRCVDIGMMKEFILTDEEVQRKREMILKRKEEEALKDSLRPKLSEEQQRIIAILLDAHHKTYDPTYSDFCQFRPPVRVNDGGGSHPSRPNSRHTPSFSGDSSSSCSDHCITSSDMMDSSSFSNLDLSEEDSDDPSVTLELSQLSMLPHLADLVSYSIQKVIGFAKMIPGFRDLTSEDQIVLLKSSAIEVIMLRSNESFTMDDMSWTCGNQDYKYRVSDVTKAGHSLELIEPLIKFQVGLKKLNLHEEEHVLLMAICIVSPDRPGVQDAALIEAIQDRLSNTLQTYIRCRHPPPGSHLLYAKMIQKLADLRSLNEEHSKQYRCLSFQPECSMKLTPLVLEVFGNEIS
# Outline: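 Quantitative HTS agonist-mode screen: compounds in DMSO were pin-transferred onto VDR-bla cells and incubated 16 h at 37C, 5% CO2. Reporter activity was detected with LiveBLAzer B/G FRET substrate after 2 h at room temperature.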
# [16] = biological target: Vitamin D3 receptor (Homo sapiens) (UniProt P11473); experiment: qHTS assay to identify small molecule antagonists of the vitamin D receptor (VDR) signaling pathway (AID 743223; active means well fitted inhibition curve with a large enough effect in the signal ratio in the repeat runs, not every such curve was filed as active; the % refers to the signal ratio)
# Outline: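 Reporter line VDR-bla; stimulus 1alpha,25-(OH)2 vitamin D3, 3 nM final; compound co-addition, 16 h 37C/5% CO2; LiveBLAzer B/G substrate 2 h RT; fluorescence intensity.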
# [17] = qHTS assay to identify small molecule agonists of the vitamin D receptor (VDR) signaling pathway - cell viability counter screen (AID 743224); further: series mostly up to about 63 µM; nearly all actives have a fitted effect of over 50% in size
# Outline: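 Viability is measured in the same wells as the VDR-bla reporter assay: after 16 h compound treatment and 2 h substrate loading, CellTiter-Glo is added and luminescence read 30 min later.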
# [18] = qHTS assay for small molecule activators of the heat shock response signaling pathway (AID 743210; active means well fitted activation curve with a large enough effect in the signal ratio in the repeat runs, with a control signal flat, not every such curve was filed as active; the % refers to the signal ratio;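 further: HeLa cells with beta-lactamase reporter driven by heat shock elements; series mostly up to about 63 µM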)
# Outline: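 In HSE-bla HeLa cells, 5 h compound incubation (37 C) precedes addition of LiveBLAzer B/G substrate; after 2.5 h at room temperature, fluorescence intensity indicates reporter induction.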
# [19] = biological target: Bile acid receptor (Homo sapiens) (UniProt Q96RI1); experiment: qHTS assay to identify small molecule antagonists of the farnesoid-X-receptor (FXR) signaling pathway (AID 743217; active means well fitted inhibition curve with a large enough effect in the signal ratio in the repeat runs, not every such curve was filed as active; the % refers to the signal ratio)
# Sequence of Bile acid receptor (Homo sapiens) (Q96RI1 whole entry, looked up): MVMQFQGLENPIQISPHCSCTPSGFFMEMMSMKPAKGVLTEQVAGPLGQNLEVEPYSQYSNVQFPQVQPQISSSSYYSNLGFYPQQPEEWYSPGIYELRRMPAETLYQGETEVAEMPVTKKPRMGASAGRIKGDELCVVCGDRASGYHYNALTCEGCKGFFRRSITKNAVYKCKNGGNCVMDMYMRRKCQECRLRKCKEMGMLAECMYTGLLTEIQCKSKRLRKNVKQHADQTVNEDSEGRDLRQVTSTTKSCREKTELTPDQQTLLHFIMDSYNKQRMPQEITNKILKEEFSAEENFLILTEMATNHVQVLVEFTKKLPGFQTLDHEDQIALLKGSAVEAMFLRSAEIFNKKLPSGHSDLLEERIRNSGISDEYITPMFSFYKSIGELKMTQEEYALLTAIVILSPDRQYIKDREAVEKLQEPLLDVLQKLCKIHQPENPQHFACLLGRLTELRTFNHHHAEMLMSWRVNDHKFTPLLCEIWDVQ
# Outline: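 Antagonist mode against 50 uM (final) chenodeoxycholic acid stimulation in FXR-bla HEK 293T cells, 16 h at 37 °C. Inhibition detected as reduced beta-lactamase activity via LiveBLAzer B/G FRET fluorescence after 2 h at room temperature.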
# [20] = biological target: Bile acid receptor (Homo sapiens) (UniProt Q96RI1); experiment: qHTS assay to identify small molecule agonists of the farnesoid-X-receptor (FXR) signaling pathway (AID 743220; active means well fitted activation curve with a large enough effect in the signal ratio in the repeat runs, not every such curve was filed as active; the % refers to the signal ratio)
# Outline: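 Beta-lactamase reporter under UAS control in GeneBLAzer FXR HEK 293T cells (5000/well) measured with LiveBLAzer FRET substrate after 2 h at room temperature. Compound exposure lasted 16 h at 37C.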
SMILES,Potency [1],outcome [2],outcome [3],Potency [4],outcome [5],Potency [6],outcome [7],outcome [8],outcome [9],outcome [10],outcome [11],Potency [12],outcome [13],outcome [14],outcome [15],outcome [16],outcome [17],outcome [18],outcome [19],outcome [20]
CC(C#N)CCC#N (configuration not stated),inactive,inactive,inactive,inactive,inactive,inactive,inactive,inactive,inactive,inactive,inactive,inactive,inactive,inactive,inactive,inactive,inactive,,,
BrCCBr,inactive,inactive,inactive,inactive,inactive,inactive,inactive,inactive,inactive,inactive,inactive,inactive,inactive,,inactive,inactive,inactive,,,
CC(C)C#N,inactive,inactive,inactive,inactive,inactive,inactive,inactive,inactive,inactive,inactive,inactive,inactive,inactive,,,,inactive,inactive,,
[O-][Cl+2]([O-])O,inactive,inactive,inactive,inactive,inactive,inactive,inactive,inactive,inactive,,inactive,,inactive,,inactive,inactive,inactive,inactive,inactive,inactive
NCCc1ccc(O)cc1,inactive,inactive,inactive,inactive,inactive,inactive,inactive,inactive,inactive,inactive,inactive,inactive,inactive,inactive,,,inactive,,,
ClCCBr,inactive,inactive,inactive,inactive,inactive,inactive,inactive,inactive,inactive,inactive,inactive,inactive,inactive,,,,inactive,,,
CCOP(=S)(OCC)Oc1cnc2ccccc2n1,inactive and 10.9 µM (active),inactive,inactive,inactive,,inactive,inactive,inactive,inactive,inactive,,inactive,inactive,inactive,,,inactive,inactive,inactive,inactive
OC(O)C(Cl)(Cl)Cl,inactive,inactive,inactive,inactive,inactive,inactive,inactive,inactive,inactive,inactive,inactive,inactive,inactive,inactive,,,inactive,,inactive,inactive
ClCc1cccnc1,inactive,inactive,inactive,inactive,inactive,inactive,inactive,inactive,inactive,inactive,inactive,inactive,inactive,inactive,inactive,inactive,inactive,inactive,inactive,inactive
